Experimental findings from PubChem BioAssay (NCATS) are described below.

Active and inactive are the calls of the source. Calls follow the shape of the dose curve; as a rule, active = well fitted inhibition curve with a large enough effect; inconclusive = small, poorly fitted or top-dose-only effect; inactive = flat fitted curve, though single readings scatter.
Potency is read from the fitted curve at half-maximal effect.

Chain of Phosphoglycerate kinase, glycosomal (Trypanosoma brucei brucei) (P07378 whole entry, looked up): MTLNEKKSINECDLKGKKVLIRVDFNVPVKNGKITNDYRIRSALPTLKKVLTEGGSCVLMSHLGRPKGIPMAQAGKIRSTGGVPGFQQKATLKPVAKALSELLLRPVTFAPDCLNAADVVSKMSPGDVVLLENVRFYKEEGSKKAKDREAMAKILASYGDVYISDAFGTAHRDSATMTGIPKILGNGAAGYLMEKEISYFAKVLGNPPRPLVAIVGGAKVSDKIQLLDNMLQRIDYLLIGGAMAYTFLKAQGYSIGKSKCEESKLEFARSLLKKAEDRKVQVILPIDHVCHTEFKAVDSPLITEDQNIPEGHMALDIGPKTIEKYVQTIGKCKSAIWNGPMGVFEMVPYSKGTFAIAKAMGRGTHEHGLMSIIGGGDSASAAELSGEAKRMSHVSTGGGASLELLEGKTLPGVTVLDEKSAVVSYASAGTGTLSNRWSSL

The assay addresses Phosphoglycerate kinase, glycosomal (Trypanosoma brucei brucei) (UniProt P07378). The assay is described as follows: qHTS Validation Assay to Find Inhibitors of Phosphoglycerate Kinase (AID 504547).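 As to activity, negative = inhibition: control wells lack PGK and mark full inhibition.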 The conditions noted are these: enzymatic PGK inhibition, coupled luminescence read-out; series mostly up to 57.5 µM; activity, negative = inhibition: at the top concentration. An excerpt: NIH Molecular Libraries Probe Production Network [MLPCN]
NIH Chemical Genomics Center [NCGC]
PI Name: Malcolm Walkinshaw, University of Edinburgh
Several species of the Trypanosomatidae family of parasitic protozoans cause a spectrum of diseases
throughout the tropical and subtropical world. Sleeping sickness, caused by two subspecies of Trypanosoma brucei, is endemic to areas of sub-Saharan Africa, while Chagas disease, a manifestation of Trypanosoma cruzi infection, is prevalent throughout Central and South America. In addition, many species of Leishmania are responsible for a range of cutaneous and visceral diseases, causing ulcers, destructive lesions and kalaazar, a lethal infection of the viscera. Collectively, these organisms infect 30 million people worldwide (~500 million live in endemic areas), and account for ~130,000 deaths annually. Given their debilitating and prevalent nature, trypanosomatid parasites impose a heavy medical, economic and social burden on entire populations, primarily in the developing world. The problem is further exacerbated by the fact that existing treatments have progressed little in the past 50 years, and current drugs show high toxicity and poor efficacy.
Blood-stream stages of T. brucei are entirely dependent on glycolysis as a source of ATP, and the tricarboxylic acid cycle and oxidative phosphorylation are both repressed. Glycolysis in axenically cultured T. cruzi, representing the intracellular pathogenic stage, is also essential for these parasites. […] Previous studies have shown that the glycolytic enzyme, phosphoglycerate kinase (PGK), is a viable target for drugs to kill these parasites.
NCGC Assay Protocol Summary:
Briefly, 3ul of substrate/PGK buffer (columns 1,2,5-48) are dispensed into Greiner white solid bottom 1536-well assay plates; columns 3-4 receive only TEA buffer as 0x PGK controls. Compounds are then transferred via Kalypsys pin tool equipped with 1536-pin array (10nl slotted pins, V&P Scientific, San Diego, CA). Following addition of compound, 1ul of GAPDH (100nM final concentration, all columns) is added to initiate the reaction (this upstream coupling enzyme is necessary for in-well production of PGK substrate, 1,3-bisphosphoglycerate (1,3-BPG), which is unstable and not commercially available). The plates are then incubated at room temperature for 60 minutes. Kinase-Glo Plus reagent is added (2ul) and plates incubated for 10 minutes, before being transferred to a ViewLux high-throughput CCD imager (PerkinElmer) wherein single end-point measurements of luminescence are acquired using a clear filter. All reagents are diluted in an assay buffer consisting of 100mM TEA (pH 7.6), 5mM MgCl2 and 0.01% Tween-20.
A general note: qHTS replaces the single test concentration by a dilution series.
Turning to `CCCCS(=N)(=O)CCC(N)C(=O)O` (stereo unspecified), the “activity, negative = inhibition” value is 1.69% (inactive). Regarding `COc1cc2nc(N3CCCN(C)CC3)nc(NC3CCN(Cc4ccccc4)CC3)c2cc1OC`, the “activity, negative = inhibition” value is 3.46% (inactive). For the compound `O=C(O)C1CCCN(CCC=C(c2ccccc2)c2ccccc2)C1` (stereo unspecified), the “activity, negative = inhibition” value was 2.63% (inactive). Same read-out and setting: with `Cc1ccc(S(=O)(=O)N[C@@H](Cc2ccccc2)C(=O)CCl)cc1` the figure was 15.4% (inactive); with `CCN1CCCC1CNC(=O)c1cc(S(N)(=O)=O)ccc1OC` (stereo unspecified), 0.117% (inactive). In the case of `CC(=O)[C@H]1CC[C@H]2[C@@H]3CCC4=CC(=O)CC[C@]4(C)[C@H]3CC[C@]12C`, the “activity, negative = inhibition” value is -1.94% (inactive). Still for that read-out and setting: to `CC(C)NCC(O)c1ccc(NS(C)(=O)=O)cc1` (stereo unspecified) belongs 2.19% (inactive); to `COc1cc2ncnc(Nc3cccc(Cl)c3)c2cc1OC`, 2.83% (inactive); to `CCN(CC)CCn1c(=O)c(Cc2ccc(OC)cc2)nc2ccccc21`, 4.78% (inactive). As for `CC1CC2C3CCC4=CC(=O)C=C[C@]4(C)[C@@]3(F)[C@@H](O)C[C@]2(C)[C@@]1(O)C(=O)CO` (stereo partly specified), the “activity, negative = inhibition” value was 4.84% (inactive). In the case of `NC(=O)c1cccc(N)c1`, the “activity, negative = inhibition” value was 6.81% (inactive). With `NC(=O)c1ccc2[nH]ccc2c1`, the “activity, negative = inhibition” value was 5.18% (inactive). `CC1=C(C(=O)O)N2C(=O)[C@@H](NC(=O)C(N)c3ccccc3)[C@H]2SC1` (stereo partly specified): the “activity, negative = inhibition” value was -2.43% (inactive). `CCN(CC)CC#CCOC(=O)C(O)(c1ccccc1)C1CCCCC1` (stereo unspecified): the “activity, negative = inhibition” value was 8.64% (inactive). As for `OCc1ccc(-c2nn(Cc3ccccc3)c3ccccc23)o1`, the “activity, negative = inhibition” value is 9.37% (inactive).

As for `N[C@@H](Cc1ccc(O)c(O)c1)C(=O)O`, the Potency is 9.53 µM (active).
